# Screening data from PubChem.
# Only some compounds are listed: those with a hit (about 19% of all), similar ones and a draw of the others.
# TDP1 block = inhibitors of human tyrosyl-DNA phosphodiesterase TDP1; Potency, µM (highest dose often 130 µM), for inactives: top-dose activity change, negative = inhibition, usual class: inhibitors; recombinant TDP1, AlphaScreen DNA substrate cleavage; actives 0.28% (n = 350,000); note: potency is the fitted concentration of half-maximal effect; % is set by controls: 0 for no effect and ±100 for the full control effect; nearly all actives have a fitted effect of over 40% in size
# Target sequence (Q9NUW8 whole entry, looked up): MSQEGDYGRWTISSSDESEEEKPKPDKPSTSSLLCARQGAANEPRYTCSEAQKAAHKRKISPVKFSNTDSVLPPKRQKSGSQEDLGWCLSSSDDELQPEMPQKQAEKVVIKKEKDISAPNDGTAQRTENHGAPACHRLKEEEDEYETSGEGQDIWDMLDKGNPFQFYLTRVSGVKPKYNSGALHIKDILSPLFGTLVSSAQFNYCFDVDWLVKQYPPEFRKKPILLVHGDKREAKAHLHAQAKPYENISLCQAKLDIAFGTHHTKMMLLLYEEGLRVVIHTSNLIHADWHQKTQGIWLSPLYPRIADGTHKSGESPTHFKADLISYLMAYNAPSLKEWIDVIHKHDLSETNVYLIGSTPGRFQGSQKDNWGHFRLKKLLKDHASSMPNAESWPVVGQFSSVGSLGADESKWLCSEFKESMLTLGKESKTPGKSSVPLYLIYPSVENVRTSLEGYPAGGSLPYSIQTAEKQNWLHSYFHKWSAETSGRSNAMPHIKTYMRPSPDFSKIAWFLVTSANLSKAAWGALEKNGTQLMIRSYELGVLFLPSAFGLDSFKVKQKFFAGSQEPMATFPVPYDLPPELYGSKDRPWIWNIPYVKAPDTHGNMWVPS
#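 Recombinant E. coli-expressed Tdp1 (1 nM) preincubated with compound 15 min at RT, then 5'-biotin/3'-phosphotyrosine-FITC DNA substrate (15 nM) added for 5 min. AlphaScreen beads (10 ug/ml) added, 10 min RT; tyrosine-FITC cleavage read as signal loss.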
# DT40 TDP1 CPT = DT40-hTDP1 cell growth loss with CPT; actives 12% (n = 420,000); chicken DT40 Tdp1-/-;hTDP1 cells + 20 nM CPT, ATP luminescence, 48 h; Potency, µM (doses to about 46.2 µM), inactives show at the highest dose activity change, negative = growth inhibition, most hits filed as inhibitors; AID 686979; note: potency is the fitted concentration of half-maximal effect; % is set by controls: 0 for no effect and ±100 for the full control effect; nearly all actives have a fitted effect of over 55% in size
#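 Chicken DT40 Tdp1-/- cells complemented with human TDP1, 400 cells/well, exposed to compounds plus 20 nM camptothecin for at least 48 h at 37 C; viability read as ATP content by CellTiter-Glo luminescence.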
# HepG2 tox = HepG2 cytotoxicity, counter-screen for TGF-b inhibitors. actives 0.76% (n = 410,000). HepG2 CAGA-GFP viability, ATP luminescence, 18 h. Potency, µM (titrated, usually from 46.1 µM), inactives show top-dose activity change, negative = cytotoxicity, hits mostly cytotoxic; note: potency is the fitted concentration of half-maximal effect
#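 HepG2 CAGA-GFP cells (1000/well, DMEM with 1% FBS) received compound, then TGF-beta at 500 pg/mL final, and were incubated 18 hours at 37 degrees C. Viability was read by CellTiter-Glo luminescence. Media-only wells were set as complete cell-killing and DMSO as no toxicity.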
# IL-1B inflam inh = blocks inflammasome-driven IL-1 beta release | AID 743279 | THP-1 LPS/ATP IL-1B secretion, AlphaLISA, 16 h; stronger effect = lower value | activity change, % at 57.5 µM | actives 4.7% (n = 360,000); in the data active = activity change below about -50%; inconclusive = mostly about -30% to -49%; note: % is set by controls: 0 for no effect and ±100 for the full control effect
#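 THP-1 cells pretreated 1 hr with compounds (up to 57.5 uM final), then stimulated with LPS (250 ng/mL final) plus ATP (1.25 mM final); secreted IL-1B measured by AlphaLISA after 16 hr, decreased signal indicating inhibition.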
# TGFb SMAD3 inh = inhibitors of TGF-b signaling. actives 1.2% (n = 410,000). Potency, µM (titrated, usually from 46.1 µM), for inactives: at the highest dose activity, negative = inhibition, actives largely listed as inhibitors. AID 588855. HepG2 CAGA-GFP TGF-b/SMAD3 reporter, GFP fluorescence, 18 h; TGF-beta stimulated, 500 pg/mL final; note: potency is the fitted concentration of half-maximal effect; % is set by controls: 0 for no effect and ±100 for the full control effect; nearly all actives have a fitted effect of over 65% in size
#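 Inhibition of TGF-beta-driven CAGA-GFP reporter expression in HEPG2 cells is measured by cellular GFP fluorescence after 18 h stimulation with 500 pg/mL recombinant TGF-beta in 1% FBS medium at 37 degrees C.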
# DT40 TDP1 no CPT = qHTS for Inhibitors of human tyrosyl-DNA phosphodiesterase 1 (TDP1): qHTS in cells in absence of CPT; actives 15% (n = 420,000); AID 686978, 2013; Potency, µM (top dose mostly 46.2 µM), without a hit: at the highest dose activity change, negative = growth inhibition, actives largely listed as inhibitors; DT40 Tdp1-/- hTDP1 cells, no CPT, ATP luminescence, 48 h; note: potency is the fitted concentration of half-maximal effect; % is set by controls: 0 for no effect and ±100 for the full control effect; nearly all actives have a fitted effect of over 55% in size
#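 Chicken DT40 Tdp1-/- cells complemented with human TDP1, screened without camptothecin (DMSO vehicle only), 400 cells/well. Compounds pin-transferred, cells incubated at 37 °C for at least 48 hr. Growth read as ATP-dependent luminescence (CellTiter-Glo, 30 min at RT).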
# Active calls of the source: *; ? = inconclusive; nt = not tested or not shown; [ ] = another dose, or the depositor's remark. Unless noted, calls come from the whole dose curve; as a rule, active = well fitted curve in the direction sought with a large enough effect; inconclusive = small, poorly fitted or top-dose-only effect, or another doubt; inactive = no such curve, though single readings can be large; an effect the other way counts as inactive or inconclusive.
SMILES,TDP1 block,DT40 TDP1 CPT,HepG2 tox,IL-1B inflam inh,TGFb SMAD3 inh,DT40 TDP1 no CPT
Cc1ccc(N2C(=O)c3cccc4c([N+](=O)[O-])ccc(c34)C2=O)c2cccnc12,nt,0.82µM*,12.8%,13.3,0.1%,0.731µM*
CCOC(=O)C1CCN(C(=O)C2CCN(S(=O)(=O)c3c(C)noc3/C=C/c3ccc(C)cc3)CC2)CC1,5.3%,?,-29.1%,nt,7.3%,5.17µM*
COc1cc(C(=O)N2CCc3ccccc32)cc(OC)c1OC,nt,-1.3%,-9.5%,15.2,3.5%,-26.7%
COc1ccc(C(=O)Nc2cc(OC)c(NC(=O)Nc3ccccc3)cc2OC)cc1,nt,?,-17.8%,-14.2,-5.7%,18.4µM*
C(=N\N(c1ccccc1)c1ccccc1)/c1ccccn1,-0.3%,-13.3%,-26.1%,-4.5,-9.0%,29.1µM*
CC(C)(C)CN1CCNC[C@H]1Cc1cccc2ccccc12,-0.2%,?,-65.3%,?,-27.7%,?
CCCCCn1c(=O)[nH]c2cc(C(=O)NC(C)CC)ccc2c1=O (centres undefined),5.9%,-1.4%,6.9%,nt,2.2%,-1.1%
COCC(COS(N)(=O)=O)Cc1ccccc1 (centres undefined),nt,3.6%,5.2%,24.5,5.1%,-8.9%
O=C1c2ccccc2NC(c2c(Cl)cccc2Cl)N1Cc1ccccc1 (centres undefined),4.0%,16.4µM*,-1.6%,?,?,18.4µM*
CCN1C(=O)/C(=C\N(C)C)S/C1=N\S(=O)(=O)c1ccc(C)cc1,-7.5%,4.7%,5.9%,75.9,-2.0%,-2.6%
Cc1onc(-c2ccccc2)c1C(=O)N/N=C/c1cc2c(cc1Br)OCO2,2.5%,?,11.0%,-14.0,-11.4%,25.9µM*
CCc1ccc(NCCC(=O)c2ccc(Cl)cc2)cc1,0.0%,20.6µM*,-0.1%,-22.2,-3.9%,15.8µM*
O=C(O)c1cc(-c2ccc(Cl)cc2)n(-c2ccc(F)cc2)n1,nt,18.1%,9.7%,15.1,2.3%,-6.7%
COc1ccc(C(O)c2nc(-c3cccs3)cs2)cc1 (centres undefined),nt,?,-13.6%,19.8,5.7%,?
O=C(COc1ccc(Cl)cc1)Nc1cc(NC(=O)COc2ccc(Cl)cc2)cc(C(=O)O)c1,2.6%,3.3%,-24.1%,11.5,-5.2%,-2.9%
CC(=O)Nc1ccc(S(=O)(=O)N(C#N)c2nc(C)cc(C)n2)cc1,2.7%,12.5%,-33.5%,16.3,?,1.4%
CCCCCOC(=O)CSc1nc2sc3c(c2c(=O)n1Cc1ccccc1)CC(C)(CC)OC3 (centres undefined),-1.3%[12.3 µM],?,0.8%,nt,-2.7%,?
Cc1ccc2scc(N3CCN(c4ccccc4)CC3)c(=O)c2c1,10.1%,?,-13.3%,nt,-9.3%,?
Cc1ccc(C)c(NC(=O)c2cc3ccccc3o2)c1,nt,-1.7%,3.4%,9.2,7.0%,-28.1%
CCOc1ccccc1CNC(=O)c1cc2oc3ccccc3c2n1CC,2.9%,25.9µM*,-18.7%,?,25.6%,18.4µM*
CCOC(=O)c1c(NC(C)=O)sc2c1CCC(C=NCCCN(CC)CC)=C2Sc1ccccc1,nt,14.6µM*,-13.5%,-96.6*,1.3%,13µM*
Cc1nn(CC(=O)NCCCN2CCC(N3CCCCC3)CC2)c(=O)c2cc(-c3ccccc3)nn12,0.8%,7.31µM*,-1.1%,-19.9,4.7%,4.11µM*
O=C(CCC1CCCCC1)NCCN1C2=NC[C@H](Cc3ccc(O)cc3)N2C[C@H]1Cc1ccc(O)cc1,6.4%,?,-26.3%,-4.2,1.4%,?
Cn1c(=O)oc2cc(S(=O)(=O)NCCC(=O)Nc3ccc(F)c(Cl)c3)ccc21,?,?,-0.2%,nt,5.2%,?
CCCCn1c(-c2ccco2)nc2ccccc2c1=O,0.0%,?,-2.1%,9.5,-2.2%,16.4µM*
SMILES,TDP1 block,DT40 TDP1 CPT,HepG2 tox,IL-1B inflam inh,TGFb SMAD3 inh,DT40 TDP1 no CPT
CCOc1ccccc1NC(=O)CCCNC(=O)Cn1cnc2sc(C)c(C)c2c1=O,0.0%,?,-14.4%,-7.5,-18.7%,?
FC(F)(F)c1cccc(NC(=S)NNC(=S)NCc2ccccc2)c1,10.7%,?,-40.8%,-15.4,?,25.9µM*
COc1cc(OC)c(NC(=O)C(=O)CC(=O)c2ccc(C)cc2C)cc1Cl,2.6%,4.61µM*,4.3%,-5.7,-1.4%,2.59µM*
Cc1ccccc1NC(=O)Cn1cc(S(=O)(=O)c2ccccc2)c(=O)c2ccccc21,6.4%,7.7%,-4.1%,nt,18.5%,-1.9%
O=S(=O)(c1ccc(F)cc1)N1CCN=C1SCc1cccnc1,4.6%,-5.3%,-0.5%,21.4,-4.9%,?
CCOc1cc(C)c(C(C)C)cc1S(=O)(=O)n1cnc(C)c1,-1.2%,?,-27.4%,23.5,-27.2%,?
CC(C)C[C@H](NC(=O)N1CCn2c1nc1ccccc12)C(=O)N[C@@H](C(=O)O)c1ccccc1,nt,-0.2%,-1.9%,22.3,3.6%,-13.5%
CCOC(=O)CSC1=C(C#N)C(c2ccc(C)s2)CC(=O)N1 (centres undefined),-1.2%,5.17µM*,-30.7%,-17.9,?,3.26µM*
Cc1cc(=O)n2[nH]c(-c3ccsc3-n3c(C)ccc3C)cc2n1,nt,?,-12.1%,-4.4,?,?
CCC1CN(CCNC(=O)c2scc3c2OCCO3)Cc2cc(OC)ccc2O1 (centres undefined),nt,4.8%[9.04 µM],nt,nt,nt,?
CCc1ccc(-c2cc3c(=O)n(CC(=O)NCCCN4CCN(CC)CC4)nc(C)n3n2)cc1,0.9%,18.4µM*,-0.8%,?,0.1%,?
FC(F)(F)c1cccc(NC(=S)NCc2ccccn2)c1,nt,-12.8%,4.0%,-3.2,3.5%,-9.1%
CCn1c(CSc2nc(C)cc(C)n2)nnc1SCC(=O)Nc1nc(-c2ccccc2)cs1,4.7%,20.6µM*,5.5%,32.0,-5.2%,?
C=CCn1c(NCc2cc(Cl)ccc2O)nc2ccccc21,nt,?,-8.4%,-69.0*,-15.7%,?
CCN(CC)CCNC(=O)c1sc2nc(C)cc(C)c2c1-n1cccc1,0.0%,?,-14.7%,nt,-3.6%,?
Cc1nn(-c2ccccc2)c2sc(C(=O)Nc3cccc(Cl)c3)cc12,nt,?,-13.0%,nt,?,23.1µM*
